Experimental data as given in PubChem BioAssay.
Activity calls are given as the source filed them. Unless noted, the rule behind the calls is not given here.

Tests used:
[1] = HepG2 liver cancer cell viability effects, profiling panel, resazurin fluorescence, 24 h, PK04 Diversity Set (AID 1172); conditions: higher = more signal
[2] = basal S. cerevisiae growth modulation, no modifier, primary screen, OD600, strain BY4716, 24 h, basal condition (AID 1173); conditions: OD600, 24 h, higher = more signal, called active from +8 up or from −8 down
[3] = MM1S myeloma cell viability, profiling panel, resazurin fluorescence, basal, 24 h, PK04 Diversity Set (AID 1174); conditions: higher = more signal, called active from +8 up or from −8 down;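 note: MM1S multiple myeloma cell line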
[4] = biological target: Dihydroorotate dehydrogenase (quinone), mitochondrial (Plasmodium falciparum (isolate 3D7)) (UniProt Q08210); assay: PfDHODH enzyme inhibitors, primary screen, biochemical, C-terminal His tag, absorbance 600 nm (AID 1175); conditions: DCIP absorbance 600 nm, higher = more signal, called active from +8 up or from −8 down;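 note: recombinant parasite enzyme with a five histidine tag at its C terminus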
[5] = P. aeruginosa biofilm formation inhibitors, primary screen, strain PAO1, LB-PBS medium, absorbance 600 nm (AID 1176); conditions: P. aeruginosa PAO1 growth/biofilm, A600, 12 h; higher = more signal
[6] = S. cerevisiae RM11-1a growth modifiers, primary screen, strain RM11-1a, OD600, basal, 24 h (AID 1177); conditions: OD600, 24 h, higher = more signal, called active from +8 up or from −8 down;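 note: cultures grown under basal conditions with no added stressor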
[7] = E. coli acrAB mutant growth effects, primary screen, E. coli filamentation inducers, strain DRC39, OD650, 24 h (AID 1178); conditions: higher = more signal, called active from +8 up or from −8 down;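 note: growth measured as culture turbidity by optical density at 650 nm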
[8] = E. coli acrAB mutant growth effects, primary screen, E. coli filamentation inducers, strain DRC39, OD650, 48 h (AID 1179);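 note: screen aims at cell division blockers that make cells filament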; conditions: E. coli DRC39 delta-acrAB growth, higher = more signal, called active from +8 up or from −8 down
[9] = RPMI8226 myeloma cell viability, profiling panel, resazurin fluorescence, basal, 24 h, PK04 Diversity Set (AID 1180); conditions: higher = more signal;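 note: RPMI8826 multiple myeloma cell line at 5000 cells per well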
[10] = biological target: E3 ubiquitin-protein ligase XIAP (Homo sapiens) (UniProt P98170); assay: XIAP binders, primary screen, biophysical, small-molecule microarray, fluorescence 635 nm (AID 1181); conditions: small-molecule microarray binding, higher = more signal;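 note: score merges 667 nm emission and signal to noise over triplicate slides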
[11] = tested on: XIP peptide (Xip251-270) binding; assay: small-molecule binders of XIP peptide, primary screen, biochemical, small-molecule microarray, fluorescence 635/667 nm, 0.1 µg/mL protein (AID 1182); conditions: fluorescent protein binding, 635 nm, higher = more signal, called active from +8 up or from −8 down
[12] = tested on: XIP peptide (Xip251-270); assay: small-molecule binders of XIP peptide, primary screen, biochemical, small-molecule microarray, fluorescence 635/667 nm, 0.5 µg/mL protein (AID 1183); conditions: small-molecule microarray binding, fluorescence 635 nm; higher = more signal
[13] = Plasmodium falciparum growth inhibition, primary screen, strain 3D7, DAPI fluorescence, 100 nL (AID 1184);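 note: parasites grown inside human red blood cells in medium with human serum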; conditions: P. falciparum 3D7 growth, 3 d, higher = more signal
[14] = biological target: Homeobox protein Hox-A13 (Mus musculus) (UniProt Q62424); assay: inhibitors of HoxA13-DNA binding, primary screen, biochemical, fluorescence polarization, labeled oligonucleotide (AID 1185); conditions: 15 min, higher = more signal, called active from +8 up or from −8 down
[15] = inhibitors of hydroxyurea-induced Chk1 phosphorylation, primary screen, imaging, HeLa, phospho-Chk1 antibody, percent positive cells (AID 1186); conditions: hydroxyurea-induced phospho-Chk1 immunofluorescence imaging, higher = more signal
[16] = inhibitors of hydroxyurea-induced Chk1 phosphorylation, primary screen, imaging, HeLa, phospho-Chk1 nuclear intensity (AID 1187); conditions: hydroxyurea-induced phospho-Chk1 immunofluorescence imaging, higher = more signal

Chain of Dihydroorotate dehydrogenase (quinone), mitochondrial (Plasmodium falciparum (isolate 3D7)) (Q08210 whole entry, looked up): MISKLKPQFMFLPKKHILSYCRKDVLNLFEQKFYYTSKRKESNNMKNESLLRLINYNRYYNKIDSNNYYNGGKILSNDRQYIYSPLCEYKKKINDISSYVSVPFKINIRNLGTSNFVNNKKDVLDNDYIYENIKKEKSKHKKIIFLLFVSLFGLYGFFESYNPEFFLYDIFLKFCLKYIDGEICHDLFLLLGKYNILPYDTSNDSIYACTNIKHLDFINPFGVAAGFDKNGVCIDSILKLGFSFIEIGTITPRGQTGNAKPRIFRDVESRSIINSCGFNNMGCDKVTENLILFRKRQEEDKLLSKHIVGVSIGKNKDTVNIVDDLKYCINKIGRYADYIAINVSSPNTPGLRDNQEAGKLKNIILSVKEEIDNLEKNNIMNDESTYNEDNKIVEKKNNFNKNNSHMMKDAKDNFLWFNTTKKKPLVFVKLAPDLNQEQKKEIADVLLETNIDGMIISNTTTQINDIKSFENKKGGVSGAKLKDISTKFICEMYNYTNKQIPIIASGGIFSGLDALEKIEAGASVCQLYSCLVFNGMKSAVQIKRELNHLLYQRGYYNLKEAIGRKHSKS
Chain of E3 ubiquitin-protein ligase XIAP (Homo sapiens) (P98170 whole entry, looked up): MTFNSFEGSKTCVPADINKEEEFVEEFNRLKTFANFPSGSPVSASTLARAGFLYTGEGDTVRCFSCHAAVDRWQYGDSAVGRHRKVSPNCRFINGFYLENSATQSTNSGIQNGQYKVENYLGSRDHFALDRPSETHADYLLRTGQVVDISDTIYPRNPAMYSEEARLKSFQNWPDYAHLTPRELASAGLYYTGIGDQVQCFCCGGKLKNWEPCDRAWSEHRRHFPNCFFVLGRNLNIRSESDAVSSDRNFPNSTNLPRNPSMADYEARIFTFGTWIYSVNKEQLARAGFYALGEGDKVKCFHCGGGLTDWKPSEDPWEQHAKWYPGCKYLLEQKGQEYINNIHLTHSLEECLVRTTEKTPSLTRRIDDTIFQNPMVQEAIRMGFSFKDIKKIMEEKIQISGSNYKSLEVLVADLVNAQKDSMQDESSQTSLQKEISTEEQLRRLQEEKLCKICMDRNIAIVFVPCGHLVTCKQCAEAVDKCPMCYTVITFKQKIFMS
Chain of Homeobox protein Hox-A13 (Mus musculus) (Q62424 whole entry, looked up): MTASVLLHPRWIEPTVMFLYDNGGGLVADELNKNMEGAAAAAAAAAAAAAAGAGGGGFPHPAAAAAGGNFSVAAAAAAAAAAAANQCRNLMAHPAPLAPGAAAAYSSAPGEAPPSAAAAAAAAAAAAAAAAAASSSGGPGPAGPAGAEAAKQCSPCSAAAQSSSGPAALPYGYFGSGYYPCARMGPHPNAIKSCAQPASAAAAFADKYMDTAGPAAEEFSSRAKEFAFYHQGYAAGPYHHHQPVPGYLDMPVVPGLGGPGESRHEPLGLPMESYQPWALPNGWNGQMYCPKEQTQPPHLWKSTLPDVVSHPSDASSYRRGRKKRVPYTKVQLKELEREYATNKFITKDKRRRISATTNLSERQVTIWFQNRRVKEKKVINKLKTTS

SMILES | z-score [1] | z-score [2] | z-score [3] | composite z-score [4] | z-score [5] | z-score [6] | z-score [7] | z-score [8] | z-score [9] | composite z-score [10] | composite z-score [11] | composite z-score [12] | z-score [13] | z-score [14] | z-score [15] | z-score [16]
COC(=O)[C@@]1(Cc2ccc(F)cc2)[C@H]2c3cc(C(=O)N(C)C)n(CC4CC4)c3C[C@H]2CN1C(=O)c1ccccc1 | -0.881 | 1.78 (inactive) | -1.37 (inactive) | -0.0778 (inactive) | 0.206 (inactive) | 0.479 (inactive) | -0.868 (inactive) | -0.398 (inactive) | -2.09 | 0.454 | 0.308 (inactive) | 0.524 | -1.33 | -2.84 (inactive) | -1.45 (inactive) | -1.76 (inactive)
CCC(CC)C(O)C1C=CC2C(=O)N(C)C(=O)C2N1Nc1ccccc1 (stereo not given) | -0.138 | -0.692 (inactive) | -0.193 (inactive) | -0.546 (inactive) | 1.12 (inactive) | -0.0874 (inactive) | -0.53 (inactive) | -0.662 (inactive) | 0.257 | 0.661 | 0.544 (inactive) | 0.758 | 0.865 | -3.63 (inactive) | -0.0753 (inactive) | 0.0501 (inactive)
O=C1O[C@H](c2ccccc2)[C@H](c2ccccc2)N2[C@H]1[C@@H](C(=O)O)[C@]1(C(=O)Nc3ccc(C#CCCO)cc31)[C@H]2c1ccc(O)cc1 | 1.11 | -0.326 (inactive) | 1.5 (inactive) | 0.158 (inactive) | 0.0568 (inactive) | 0.0737 (inactive) | 0.994 (inactive) | 1.69 (inactive) | 1.14 | -0.127 | 0.207 (inactive) | 0.901 | -0.136 | -5.42 (inactive) | 0.11 (inactive) | -0.002 (inactive)
CN1C(=O)C2C=CC(C(O)C3CCCCC3)N(Nc3ccc([N+](=O)[O-])cc3[N+](=O)[O-])C2C1=O (stereo not given) | -0.248 | 0.819 (inactive) | -0.778 (inactive) | -0.877 (inactive) | -0.159 (inactive) | -0.0006 (inactive) | -0.719 (inactive) | -0.556 (inactive) | -0.373 | 0.618 | 0.514 (inactive) | 0.487 | 0.501 | -2.4 (inactive) | 0.168 (inactive) | 0.377 (inactive)
C=C(COC)/C(=C/C[C@@H](OC(C)=O)c1ccc(CO)o1)c1cnc2ccccc2c1 | -0.956 | -0.677 (inactive) | 0.915 (inactive) | -8.64 (active) | 0.579 (inactive) | 0.704 (inactive) | 0.685 (inactive) | -0.0551 (inactive) | 0.47 | 0.0225 | 1.12 (inactive) | 0.797 | -1.35 | -4.13 (inactive) | -0.154 (inactive) | -0.323 (inactive)
CN(C)C(=O)[C@@]1(Cc2ccccc2CN=[N+]=[N-])N=C(c2ccc(OCCCO)cc2)O[C@H]1c1ccccc1 | 0.0128 | 1.11 (inactive) | -1.82 (inactive) | 1.12 (inactive) | 0.41 (inactive) | 1.39 (inactive) | 0.316 (inactive) | 0.0743 (inactive) | -3.38 | -0.0118 | 1.79 (inactive) | 0.817 | -2.27 | -5.09 (inactive) | -0.631 (inactive) | -0.679 (inactive)
[N-]=[N+]=NCc1ccccc1[C@@H]1OC(c2ccc(OCCCO)cc2)=N[C@]1(CCS(=O)(=O)c1ccccc1)C(=O)NCc1ccccc1 | 0.239 | 0.743 (inactive) | -0.304 (inactive) | 0.59 (inactive) | 0.882 (inactive) | 0.797 (inactive) | 0.198 (inactive) | -0.678 (inactive) | 0.144 | 0.194 | 0.212 (inactive) | 0.838 | -2.5 | -0.438 (inactive) | 0.21 (inactive) | -0.126 (inactive)
COc1cc2c(cc1OC)CN(C(=O)[C@@H]1[C@H]3C(=O)O[C@H](c4ccccc4)[C@H](c4ccccc4)N3[C@H](c3ccc(O)cc3)[C@@]13C(=O)Nc1ccc(C#CC4(O)CCCCCC4)cc13)CC2 | 0.396 | -0.313 (inactive) | 0.323 (inactive) | -0.495 (inactive) | 0.958 (inactive) | 0.525 (inactive) | 0.241 (inactive) | 0.475 (inactive) | 0.777 | -0.0559 | 0.479 (inactive) | 0.774 | -0.489 | -1.53 (inactive) | 0.263 (inactive) | 0.812 (inactive)
O=C1OCCC/C=C\[C@H]2OC34C=CCN(c5ccc6ccccc6c5)C(=O)[C@H]3N(CCCCCCO)C(=O)[C@@H]4C12 (stereo not given in full) | -0.156 | -1.28 (inactive) | 0.241 (inactive) | -1.97 (inactive) | 0.481 (inactive) | -1.49 (inactive) | 0.374 (inactive) | 1.01 (inactive) | 0.152 | 0.115 | 0.346 (inactive) | 0.0339 | -0.577 | -5.08 (inactive) | -0.833 (inactive) | -0.428 (inactive)
C=CCOC(=O)[C@H]1[C@@H]2C(=O)O[C@@H](c3ccccc3)[C@@H](c3ccccc3)N2[C@@H](c2ccc(OCCOC(=O)[C@@H]3C[C@@H]4C(=O)N[C@@H](CCCC[N+](C)(C)C)C(=O)N4[C@@H]3c3ccc(O)cc3)cc2)[C@]12C(=O)Nc1ccccc12 | 0.863 | -3.17 (inactive) | 0.844 (inactive) | -2.77 (inactive) | 0.988 (inactive) | 0.545 (inactive) | 0.0865 (inactive) | -0.661 (inactive) | 1.16 | 0.0055 | 0.543 (inactive) | 0.637 | 0.327 | 6.39 (inactive) | -0.75 (inactive) | -0.282 (inactive)
